Reference: the supplement of paper PMC12632987

T1: USP38, Q8NB14
T1 chain: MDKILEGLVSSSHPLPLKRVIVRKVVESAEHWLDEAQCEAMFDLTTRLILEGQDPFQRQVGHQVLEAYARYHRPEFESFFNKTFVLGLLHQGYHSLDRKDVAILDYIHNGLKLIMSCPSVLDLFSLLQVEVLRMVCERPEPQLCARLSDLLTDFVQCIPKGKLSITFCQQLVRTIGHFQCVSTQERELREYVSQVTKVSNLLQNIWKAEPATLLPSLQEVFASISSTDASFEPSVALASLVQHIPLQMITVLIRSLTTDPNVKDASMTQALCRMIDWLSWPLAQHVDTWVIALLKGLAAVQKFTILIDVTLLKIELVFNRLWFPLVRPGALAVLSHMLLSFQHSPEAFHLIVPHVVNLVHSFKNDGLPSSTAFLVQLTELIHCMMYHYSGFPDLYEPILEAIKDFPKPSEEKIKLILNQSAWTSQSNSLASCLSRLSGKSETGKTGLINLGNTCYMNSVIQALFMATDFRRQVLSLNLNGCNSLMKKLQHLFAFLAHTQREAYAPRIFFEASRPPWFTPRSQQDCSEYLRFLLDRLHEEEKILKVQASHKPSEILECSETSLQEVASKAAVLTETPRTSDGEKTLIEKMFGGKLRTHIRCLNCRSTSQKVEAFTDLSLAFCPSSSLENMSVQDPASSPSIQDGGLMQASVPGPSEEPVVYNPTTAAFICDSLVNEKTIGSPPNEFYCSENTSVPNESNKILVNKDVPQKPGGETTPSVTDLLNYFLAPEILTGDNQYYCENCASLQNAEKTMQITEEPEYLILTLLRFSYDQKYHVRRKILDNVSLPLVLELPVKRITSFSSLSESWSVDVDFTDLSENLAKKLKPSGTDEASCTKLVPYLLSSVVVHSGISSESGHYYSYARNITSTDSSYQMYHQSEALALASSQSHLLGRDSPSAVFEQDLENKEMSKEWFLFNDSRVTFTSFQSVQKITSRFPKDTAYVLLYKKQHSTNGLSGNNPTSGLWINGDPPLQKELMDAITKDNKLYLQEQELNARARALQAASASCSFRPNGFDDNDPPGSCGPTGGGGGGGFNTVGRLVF

B1: usp_38_diff_out_14_2_84 (protein)
chain: MEEEIKKKTKETLKKIEEAIKRAKELKERVKKDPSLKEKAREELFKEWDEAADKVGELEKLLRENKENPELNKKAREEVNKKLTELTEVALETLELIAEV
B2: usp_38_diff_out_14_2_118 (protein)
chain: GEEELKEKKKATLATLDDAIAKAKALEAAVKADPSIAEQARAELRKAWDAAADAVGELERLIREHPEHRELNKEAIKEVNEKLTELTEALLAALQTIAEA
B3: usp_38_diff_out_14_2_79 (protein)
chain: MEEKAKEVLKKLEEKTKEVKKVTEELEKALSGSKEEIEKAVEKAFKVLDEAGKVSAEAEEVRRENPKFRAEFKKAFKELDKELSKLSKAILEALEKIAEL
B4: usp_38_diff_out_14_2_114 (protein)
chain: GEAEIKAATAETLAVLEEAIKKLKELTERVKADPSKAEEARKEAFEAWDKAADAVGALRKLMEAHREHRAEIKEATAKVNEAITKLTEALTETLELAAEA
B5: usp_38_diff_out_14_2_82 (protein)
chain: AVEKIKKATEETLKVLEEAIKKFKELKKEVEADPSKAEEARKEILKAWDKAGDAVGALNKLIEENPEAKEENKEATKKVNEALTKLTKEALEALQAAAEA
B6: usp_38_diff_out_14_2_120 (protein)
chain: AVEEIKKATDDTLAKLDAAIAAAKALTAQVKADPSLKEQARAALNAAWDAAGDAVGALNKLLEANKEEKATNKEATAKTNAAITELTAAVLDALTTIEEA
B7: usp_38_diff_out_14_2_81 (protein)
chain: AEEELKAATEKTLAVLDDAIKAAKELTKEVKKDPSLAEKAREKLLEEWDKAGDAVGELEKLILENKEAKETNKEAREKVNKKLDELTKAFLEALETAAEA
B8: usp_38_diff_out_14_2_89 (protein)
chain: GEEELEKKTKETLEKLEELIELAKKIKEEVEKDPSKAEELRKELFKKWDEVGEKVGELAKLIEEHKELPELNKKAVKEVNEKLSEATKEILEALELLAEA
B9: usp_38_diff_out_14_2_97 (protein)
chain: GKEELEKKFKETKKVLEEAIKKAKELKKEVEKDPSKAEEARKKLFEAWDKAADKVGELQKLLEENPEYKELNKKIIEEVNKLLTELTKAALEALELIAEA
B10: usp_38_diff_out_14_2_93 (protein)
chain: GEEELKKLFEETKKVLEEAIKRAEELTKEVKADPSQAEKARKELFKAWDEAGDKVGELQKKIEENKEHKELNKKIIKEVNELITKLTEAALAALEEIAAA
B11: usp_38_diff_out_14_2_117 (protein)
chain: GEEEIKKATEETLKVLKEAIKKLKELKKRVEEDPSKAAEATEEAFRAWDKAADAVGALNKLLEAHKEHREENKKATKEVNKAITELTEALTELLTAAAEA
B12: usp_38_diff_out_14_2_119 (protein)
chain: AKAEIAKATAATLATLAAAIKKAKELTKKVKADPSLKEKARAELDKAWDAAGDAVGALNTLLLANKDLKAENKKATAATNAAITELTKTYTEALEAIEEA
B13: usp_38_diff_out_14_2_116 (protein)
chain: AVEEIKAATDATLATLAAATAALAELKKRVEADPSLAEEARAEAFAAWDAAADAVGALNRLMEANREHRAERKEATAKINAALTTLTAALTETLEAAAAA
B14: usp_38_diff_out_14_2_83 (protein)
chain: MEEEIKEKTKETLEEIEKAIKELKELEKEVKKDPSKKEEAYKKAFEKWDKAADKVGELEKLLRENKENPELNKKAKEEINEKLTKLTEEALKLLETIAEV
B15: usp_38_diff_out_14_2_78 (protein)
chain: MEEKVKKLKEEIEKLLEEAKKLLEEAKKLLKEGDELAEEVLEKLDKAFDKLGELAKLLRELRELDPSQRAFVKEMTKKANELIDELTELRTEALLILAER
B16: usp_38_diff_out_14_2_80 (protein)
chain: AEEKLKKATEETLKVLKEAIKKAKELKKEVEADPSLAEKAREELLKAWDKAGDAVGALNKLIEENKEAKETRKKATEEVNKAIDELTKEVLEALQTAAEA
B17: usp_38_diff_out_14_2_86 (protein)
chain: AEEELKKKTEETKKKLKEGIELAKKIKEEVKKDPSKAEELRKKLFEKHDEIGDKVGELAKLIEEHKEIPALRKEAVKEVNELLTEYTKALLEALEELAKA
B18: usp_38_diff_out_14_2_122 (protein)
chain: AEAELEAAAAATKATLEDAIKRVKELLEEVKKDPSKAEEALKELRRLWDEAADAVGALARLMEAHRELRALRKRITAEVNALITEFTEAVLELLEEIAEA
B19: usp_38_diff_out_14_2_112 (protein)
chain: AKEELEKKKEETLKTLEEAIKKAKELKKEVEKDPSKKEEAFKELRKKHDEAADKVGELNKLILENKELRELNKKVTEEVNEKIKEYTEAVLEALEKIAEA
B20: usp_38_diff_out_14_2_88 (protein)
chain: AEEELKKATEETLKKLEEGIKLAKELTKKVKEDPSQAEKAREELFKKHDEIGDAVGRLAKLIEEHKEIPALNKEAVEEVNKKLTEYTEETLKALELLAEA
B21: usp_38_diff_out_14_2_110 (protein)
chain: AEEKLKKATKETLATLKEAIKLAKELKKEVKKDPSKKEEARKKLFEAHDKAADAVGKLAKLIEENKELRELNKKATKEVDKAITEYTKAALEALEEIEKA
B22: usp_38_diff_out_14_2_111 (protein)
chain: AKEELEKATKETLEVLKEATKLAKELKEEVKKDPSKAEEARKKLFEAHDKAGDAVGELNKLILENKELRELNKKATEEVNKAITEYTKATLEALETIAEA
B23: usp_38_diff_out_14_2_121 (protein)
chain: AKEELEKATKKALETLDKALEEAKRLKEEVKKDPSKAEEAFKRLREAWDKAADAVGELNKLMLEHKEEKETIKEATEKVNKKITELTKATLEALEEAAKA
B24: usp_38_diff_out_14_2_115 (protein)
chain: AVEELKKKTEETLKVLDEAIKKLKELTERVKKDPSTAEEAVKEAFKAWDKAADAVGELNKLILANREHRAENKEATKKVNEKITELTKALTEALTLAAEA
B25: usp_38_diff_out_14_2_87 (protein)
chain: AEEELKKATKETLKKLEEHIKLAKELAERVKKDPSTAEQAREELFASWDEVGDKVGALAKLIEENKEIPELRKKAIEEVNKKLTEATEATLAALELLAEA
B26: usp_38_diff_out_14_2_109 (protein)
chain: KEEELKKKKEETLKKLDEAIKKAKELKEEVKKDPSKKEEAFKELFEKHDEAADAVGELNKLILENKELRELNKEVTEEVNKKITEYTEAVLEALEEIAEA
B27: usp_38_diff_out_14_2_94 (protein)
chain: GEEELKKKYEETLKVLEEAIKEAKKIKEEVKKDPSIAEEKRKELFEKWDEAADKVGELQKLLEENPEHKELNKKIIEEVNKKITELTKAALEALEELAKA
B28: usp_38_diff_out_14_2_113 (protein)
chain: AEEELKKAAEKTLKVLDEAIKNLKALKKKVEADPSKAEEATKEAFAAWDKAADAVGELNKLIEANREHRAERKEVTEKVNKKITELTDALTELLTAAAEA
B29: usp_38_diff_out_14_2_95 (protein)
chain: GEEELKKAAKETKEVLKKAIEEAKELEKKVKEDPSQAEQARKELFKKWDEAGDAVGKLEKLLRENPEHKELNKKIIEEVNKLINELTKAALKALETLAEA
B30: usp_38_diff_out_14_2_92 (protein)
chain: GKEKLEEKFKETKEKLKEAIKKAKELKKEVKKDPSKAEEAREELFKAWDEAGDKVGELEKLLRENPEYKELNKKIKEEVNKLITELTEAALEALEEIAKA
B31: usp_38_diff_out_14_2_85 (protein)
chain: AEEKIKKATEKTLKKLEEAIKLAKELKEEVKKDPSKAEKAREELFKKWDEVGDAVGELAKLLEENKEIPALNKEANEKVNEKLTELTKATLEALEELAEA
B32: usp_38_diff_out_14_2_90 (protein)
chain: GEEELKKKYEETKKTLEEAIKKAKELKEEVKKDPSKAEEARKRLFEEWDKAADKVGELEKLIRENPEHKELNKKIIEEVNKLITELTKAALEALEAIAEA

Biological target: T1, USP38, Q8NB14
Assay: median log2 fold change of GCK-ALFA target abundance (FLAG IP / Myc IP barcode read proportion) (log2 ratio); each designed protein is fused to an ALFA-tag nanobody in HEK293 cells to bring the named protein to FLAG-tagged glucokinase (GCK); Myc marks an untargeted standard; higher = target protein stabilised (more abundant)
Conditions: target protein: 3xFLAG-MCP-GCK-ALFA reporter; HEK293 landing pad (RPLP)
Procedure, shortened: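 An ALFA-nanobody-fused binder library was recombined into HEK293 landing-pad cells and induced with 2 μg mL^−1 doxycycline. Cells were transfected with a plasmid expressing a FLAG-tagged target and a Myc-tagged standard. After 48 h, lysates underwent anti-FLAG and anti-Myc immunoprecipitation, and circular RNA barcodes were reverse transcribed, amplified and sequenced. Target abundance is the per-binder median log2 ratio of FLAG to Myc barcode read proportions. Barcodes needed ≥10^−7 proportion in both replicates, binders ≥3 barcodes per replicate, and a 10^−6 pseudocount was added; the two replicates were pooled.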

| Binder | median log2 fold change |
| --- | --- |
| B1 | -0.366 |
| B2 | -0.0211 |
| B3 | -0.624 |
| B4 | -0.239 |
| B5 | -0.116 |
| B6 | -0.172 |
| B7 | -0.289 |
| B8 | -0.37 |
| B9 | -0.467 |
| B10 | -0.0116 |
| B11 | -0.0949 |
| B12 | -0.186 |
| B13 | -0.132 |
| B14 | -0.316 |
| B15 | 0.219 |
| B16 | -0.879 |

| Binder | median log2 fold change |
| --- | --- |
| B17 | -0.431 |
| B18 | -0.56 |
| B19 | 0.0138 |
| B20 | -0.277 |
| B21 | -0.599 |
| B22 | -0.197 |
| B23 | -0.64 |
| B24 | -0.246 |
| B25 | -0.418 |
| B26 | -0.1 |
| B27 | 0.0575 |
| B28 | -0.258 |
| B29 | -0.416 |
| B30 | -0.436 |
| B31 | -0.606 |
| B32 | -0.724 |
